Measured values taken from PubChem BioAssay AID1835 (Johns Hopkins Ion Channel Center, 2009).
Screen size: about 2,400 compounds; about 750 (31%) were called active. Some of the results follow. Values without a mark were called inactive.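 Rule for the calls: active = median signal gain over dofetilide-blocked control wells reaching their mean plus 3 SD, so readout 1 at least 0; inactive = the rest.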

biological target: Voltage-gated inwardly rectifying potassium channel KCNH2 (Homo sapiens) (UniProt Q12809); assay: modulators restoring hERG flux under dofetilide – cell-based, thallium flux, duplicate retest, dofetilide IC70, confirmation (AID 1835); settings: hERG cell line, FluxOR thallium flux, dofetilide-blocked; at 10 µM; active compounds read high
Sequence (Q12809 whole entry, looked up): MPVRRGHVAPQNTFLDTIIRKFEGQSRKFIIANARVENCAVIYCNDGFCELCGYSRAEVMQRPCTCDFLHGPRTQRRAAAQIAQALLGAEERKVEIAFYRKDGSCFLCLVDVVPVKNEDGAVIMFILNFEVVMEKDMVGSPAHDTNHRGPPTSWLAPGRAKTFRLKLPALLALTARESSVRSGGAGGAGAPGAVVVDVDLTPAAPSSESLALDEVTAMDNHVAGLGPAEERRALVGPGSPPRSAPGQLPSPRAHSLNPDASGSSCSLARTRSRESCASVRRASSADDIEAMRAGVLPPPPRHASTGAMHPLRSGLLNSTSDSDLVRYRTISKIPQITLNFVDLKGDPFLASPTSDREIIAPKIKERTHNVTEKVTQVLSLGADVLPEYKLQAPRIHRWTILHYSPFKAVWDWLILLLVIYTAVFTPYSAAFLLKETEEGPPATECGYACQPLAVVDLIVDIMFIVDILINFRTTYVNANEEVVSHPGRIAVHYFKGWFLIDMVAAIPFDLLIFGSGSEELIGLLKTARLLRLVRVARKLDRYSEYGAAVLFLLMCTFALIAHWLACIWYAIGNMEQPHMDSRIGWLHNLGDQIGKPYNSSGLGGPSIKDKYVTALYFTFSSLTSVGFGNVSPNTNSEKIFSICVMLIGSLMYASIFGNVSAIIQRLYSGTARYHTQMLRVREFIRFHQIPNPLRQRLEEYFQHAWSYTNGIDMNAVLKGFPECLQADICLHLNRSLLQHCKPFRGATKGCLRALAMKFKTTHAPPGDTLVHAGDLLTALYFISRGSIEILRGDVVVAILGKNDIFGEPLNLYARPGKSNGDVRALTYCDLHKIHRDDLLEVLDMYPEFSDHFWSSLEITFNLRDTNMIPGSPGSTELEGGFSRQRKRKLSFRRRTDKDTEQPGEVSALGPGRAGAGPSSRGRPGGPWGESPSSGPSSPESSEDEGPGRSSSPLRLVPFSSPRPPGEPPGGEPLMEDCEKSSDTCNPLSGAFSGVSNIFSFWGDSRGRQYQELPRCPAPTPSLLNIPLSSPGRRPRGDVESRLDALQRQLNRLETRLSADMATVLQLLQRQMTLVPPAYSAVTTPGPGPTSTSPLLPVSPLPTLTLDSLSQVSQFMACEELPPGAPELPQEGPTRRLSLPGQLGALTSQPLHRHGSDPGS

Row | Compound | activity increase over dofetilide control, less the hit threshold
1 | Cc1ccc(NC(=O)c2c([N+](=O)[O-])c(C(C)(C)C)nn2C)cc1 | -1%
2 | O=c1c(-c2ccccc2)nc(-c2ccccc2)cn1O | 33% (active)
3 | N#C/C(=N/Nc1ccc([N+](=O)[O-])cc1)C(=N)N1CCCCC1 | -20%
4 | CCC[C@H]1COCCS(=O)(=O)N1Cc1ccc(Br)cc1 | -4%
5 | O=C(c1cncc(Br)c1)N1CCc2ccccc2C1 | -15%
6 | O=C1NC(=S)SC1=C1CCCCCC1 | 53% (active)
7 | O=Cc1cc(-c2ccccc2)[nH]c1-c1ccccc1 | -19%
8 | Cc1cccc(/C=N/Nc2ccc3ccccc3n2)c1 | -3%
9 | CC(=O)Oc1c(-c2ccc(Br)o2)oc2ccccc2c1=O | 66% (active)
10 | C=CCNC(=O)CC(=O)N/N=C/c1cccs1 | 0%
11 | Cc1[nH]c(=O)[nH]c(=O)c1S(=O)(=O)N1CCC(C(=O)NC(C)c2ccccc2)CC1 (configuration not stated) | -4%
12 | S=c1[nH]nc(-c2cccs2)n1/N=C/c1c(Cl)cccc1Cl | 4% (active)
13 | CCCOc1ccc(C(=O)N(CC(C)C)c2c(N)n(Cc3ccccc3)c(=O)[nH]c2=O)cc1 | -7%
14 | COC(=O)c1c(NC(=O)CN2CCOCC2)sc2c1CCC(C)C2 (configuration not stated) | -13%
15 | CCCCCCC12CCC(C(=O)O)(CC1)CC2 | 14% (active)
16 | CC(=O)c1ccc2c(c1)OCCOCCOCCO2 | -14%
17 | CC1=NN(C(=O)c2ccc(Cl)cc2)C(O)(c2ccccc2)C1 (configuration not stated) | -11%
18 | CN(Cc1ccccc1)C1CCN(Cc2ccccc2[N+](=O)[O-])CC1 | -16%
19 | CCOC(=O)c1c(SCC(=O)Nc2nc(C)cs2)nc(=O)[nH]c1C | -16%
20 | Cc1cc(-c2csc3nc[nH]c(=S)c23)cc(C)c1C | 14% (active)
21 | CCOc1ccc(CCNC(=O)Nc2ccccc2C)cc1OCC | -12%
22 | CC(C)(C)c1nc(SCC(=O)N2CCCC2)c2ccccc2n1 | -15%
23 | CCOC(=O)N1CCN(C(=O)CN(c2ccc(OCC)cc2)S(C)(=O)=O)CC1 | -19%
24 | CNC(=O)c1[nH]cnc1C(=O)Nc1ccccn1 | -18%
25 | COc1ccc(-n2c(O)c(/C=C3\C=Nc4ccccc43)c(=O)[nH]c2=O)cc1 | 21% (active)
26 | Oc1c(N=NC(=S)Nc2ccccc2F)c2ccccc2n1Cc1cccc(Cl)c1 | -1%

Row | Compound | activity increase over dofetilide control, less the hit threshold
27 | COc1cccc(NC(=O)c2nn(-c3ccc(OC)cc3OC)c(=O)c3ccccc23)c1 | -8%
28 | Cc1ccc(-c2nc3c(Cl)cc(Cl)cc3c(=O)n2O)cc1 | 83% (active)
29 | Cc1ccccc1C(=O)c1cn[nH]c1-c1ccccc1O | -29%
30 | CCCn1c(=S)[nH]c2sc3c(c2c1=O)CCCC3 | 76% (active)
31 | CCOc1ccc(CC(C(N)=O)C(N)=O)cc1 | -12%
32 | COc1ccc(CCNC(=O)c2ccc3c(c2)OCO3)cc1 | -16%
33 | CC(=O)NCCc1nc2cc(NC(=O)c3ccc(Cl)cc3)ccc2n1C | -9%
34 | CC1Oc2ccccc2N(CC(=O)N2CCCCCC2)C1=O (configuration not stated) | -19%
35 | COc1cccc(OCC(=O)NNC(=O)C(=O)Nc2ccc(OC)cc2OC)c1 | 39% (active)
36 | Cc1ccc(C(=O)O)cc1-c1ccc(/C=C2\SC(=O)N(CC(=O)Nc3ccccc3)C2=O)o1 | 87% (active)
37 | CC(=O)Nc1ccc(NC(=O)CSc2ncc(C(=O)Nc3ccc(Cl)cc3)c(=O)n2C)cc1 | -4%
38 | O=C(O)c1cc(N/N=C/c2ccc(-c3ccccc3)cc2)ccc1Cl | -16%
39 | CCOc1ccc(NC(=O)CSc2nc3nc(C)cc(C)n3n2)cc1 | -8%
40 | O=C(c1ccccc1)c1nccn1-c1ccc(Cl)nn1 | -11%
41 | Cc1ccc(OC(=O)c2ccc(Br)o2)cc1 | 37% (active)
42 | CCN(CC)c1ccc(/C=c2\sc3nnc(-c4ccccc4Cl)n3c2=O)cc1 | -11%
43 | Oc1c(N=NC(=S)Nc2ccccc2F)c2ccccc2n1Cc1ccc(F)cc1 | 32% (active)
44 | O=C(N=C1SC2CS(=O)(=O)CC2N1c1cccc(Cl)c1Cl)C1CCCO1 (configuration not stated) | -15%
45 | CC(C)[C@H](NC(=O)OC(C)(C)C)C(=O)NCC1CCC(C(=O)N[C@@H](Cc2ccccc2)C(=O)O)CC1 (some centres not stated) | -5%
46 | C=CCn1c(=S)[nH]c2ccc(Br)cc2c1=O | 10% (active)
47 | C/C(=N\N1CCN(C2c3ccccc3-c3ccccc32)CC1)c1ccncc1 | -18%
48 | CCn1c(O)c(N=NC2=NC(=O)CS2)c2ccccc21 | 3% (active)
49 | COc1ccccc1C(=O)COC(=O)c1ccc(-n2cnnn2)cc1 | -21%
50 | CC(C)CCn1c(SCC(=O)NC2CC2)nc2cc(Cl)ccc2c1=O | -13%
51 | O=C(NCCOC(=O)c1ccc([N+](=O)[O-])cc1)c1cccnc1 | -4%
52 | Cc1ccccc1NC(=O)CN1C(=O)S/C(=C\c2ccc(-c3cc(C(=O)O)ccc3C)o2)C1=O | -3%
